Assay results as given in PubChem BioAssay (EPA / NIEHS).
More than one record can exist for a structure, and the calls need not agree. Activity calls are given as the source filed them. Rule for the calls: active = hit-call score of the fitted dose curve at least 0.9, where 1 is the maximum; inactive = score below 0.9.

Columns and labels:
[1] = ATG_GLI_CIS: Attagene CIS-FACTORIAL HepG2 Assay for human Zinc Finger Protein GLI1 (AID 2282945); details: HepG2, Attagene cis-factorial reporter mRNA, GLI element; actives raise or lower the signal
In short: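 HepG2 cells transiently transfected with cis-promoter multiplexed reporter units report endogenous transcription factor activity. After 24 h chemical exposure, reporter mRNA was quantified by RT-PCR, 6-FAM labelling, HpaI digestion and capillary electrophoresis, with bidirectional fitting against DMSO.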

[2] = target: Bile acid receptor (Homo sapiens) (UniProt Q96RI1); assay: ATG_IR1_CIS: Attagene CIS-FACTORIAL HepG2 Assay for human Nuclear Receptor Subfamily 1 Group H Member 4 (NR1H4), IR1 submotif (AID 2282946); details: IR1 reporter transcription, actives raise or lower the signal
Chain of Bile acid receptor (Homo sapiens) (Q96RI1 whole entry, looked up): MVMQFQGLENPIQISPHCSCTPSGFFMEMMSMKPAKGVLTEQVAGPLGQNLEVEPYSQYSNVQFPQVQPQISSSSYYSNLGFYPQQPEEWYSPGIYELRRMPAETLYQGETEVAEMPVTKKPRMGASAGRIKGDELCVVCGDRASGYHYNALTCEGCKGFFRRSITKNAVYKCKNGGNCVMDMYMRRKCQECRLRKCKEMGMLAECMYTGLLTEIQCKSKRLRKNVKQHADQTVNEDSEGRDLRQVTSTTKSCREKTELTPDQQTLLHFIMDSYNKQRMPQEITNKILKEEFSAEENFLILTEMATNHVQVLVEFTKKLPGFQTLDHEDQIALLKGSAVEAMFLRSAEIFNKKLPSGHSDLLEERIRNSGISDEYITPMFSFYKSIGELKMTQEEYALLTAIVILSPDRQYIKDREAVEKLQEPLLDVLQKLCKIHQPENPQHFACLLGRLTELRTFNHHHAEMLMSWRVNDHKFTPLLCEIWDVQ
In short: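 Transient MRTU transfection, HepG2; 24 h dosing; RNA → RT-PCR → 6-FAM primer extension → HpaI digest → capillary electrophoresis fluorescence. Gain/loss of signal fitted relative to DMSO.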

[3] = ATG_GRE_CIS: Attagene CIS-FACTORIAL HepG2 Assay for human Glucocorticoid Response Elements (GRE) (AID 2282947); details: HepG2 GRE cis-reporter, Attagene multiplex mRNA; actives raise or lower the signal
In short: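 HepG2 cells transiently transfected with multiple cis-promoter reporter units measure endogenous TF activity; 24 h compound exposure. Reporter mRNA quantified by RT-PCR, FAM labelling, HpaI digestion and capillary electrophoresis; bidirectional fit vs DMSO baseline.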

[4] = ATG_ISRE_CIS: Attagene CIS-FACTORIAL HepG2 Assay for human Interferon Regulatory Factor 1 (IRF1) binding to an Interferon-Stimulated Response Element (ISRE) (AID 2282948); details: HepG2 ISRE cis-reporter (Attagene), mRNA transcription readout; actives raise or lower the signal
In short: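 Quantitation relies on labelled RT-PCR fragments separated by capillary electrophoresis. Human HepG2 cells bearing cis-promoter reporter constructs were treated 24 h; DMSO served as baseline for bidirectional fitting.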

[5] = ATG_M_32_CIS: Attagene CIS-FACTORIAL HepG2 Assay for M32 Transcription Factor (Internal Marker) (AID 2282949); details: HepG2 Attagene cis-factorial M32 reporter, mRNA; actives raise or lower the signal;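 note: background control marker of the multiplexed CIS panel rather than a real target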
In short: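 Following 24 h chemical exposure of HepG2 cells transiently expressing cis-promoter reporter constructs, reporter transcript levels were determined by RT-PCR with fluorescent labelling and capillary electrophoresis, then fitted bidirectionally against DMSO.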

[6] = ATG_M_06_CIS: Attagene CIS-FACTORIAL HepG2 Assay for M06 Transcription Factor (Internal Marker) (AID 2282950); details: HepG2 Attagene CIS-FACTORIAL M06 internal marker reporter; actives raise or lower the signal
In short: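 One of many multiplexed endpoints: HepG2 reporter mRNA after 24 h dosing, detected by RT-PCR and capillary electrophoresis fluorescence; gain or loss of signal analysed against DMSO.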

[7] = target: Hypoxia-inducible factor 1-alpha (Homo sapiens) (UniProt Q16665); assay: ATG_HIF1a_CIS: Attagene CIS-FACTORIAL HepG2 Assay for human Hypoxia Inducible Factor 1 (HIF1A) (AID 2282951); details: HepG2 Attagene cis-factorial HIF1a reporter transcription; actives raise or lower the signal
Chain of Hypoxia-inducible factor 1-alpha (Homo sapiens) (Q16665 whole entry, looked up): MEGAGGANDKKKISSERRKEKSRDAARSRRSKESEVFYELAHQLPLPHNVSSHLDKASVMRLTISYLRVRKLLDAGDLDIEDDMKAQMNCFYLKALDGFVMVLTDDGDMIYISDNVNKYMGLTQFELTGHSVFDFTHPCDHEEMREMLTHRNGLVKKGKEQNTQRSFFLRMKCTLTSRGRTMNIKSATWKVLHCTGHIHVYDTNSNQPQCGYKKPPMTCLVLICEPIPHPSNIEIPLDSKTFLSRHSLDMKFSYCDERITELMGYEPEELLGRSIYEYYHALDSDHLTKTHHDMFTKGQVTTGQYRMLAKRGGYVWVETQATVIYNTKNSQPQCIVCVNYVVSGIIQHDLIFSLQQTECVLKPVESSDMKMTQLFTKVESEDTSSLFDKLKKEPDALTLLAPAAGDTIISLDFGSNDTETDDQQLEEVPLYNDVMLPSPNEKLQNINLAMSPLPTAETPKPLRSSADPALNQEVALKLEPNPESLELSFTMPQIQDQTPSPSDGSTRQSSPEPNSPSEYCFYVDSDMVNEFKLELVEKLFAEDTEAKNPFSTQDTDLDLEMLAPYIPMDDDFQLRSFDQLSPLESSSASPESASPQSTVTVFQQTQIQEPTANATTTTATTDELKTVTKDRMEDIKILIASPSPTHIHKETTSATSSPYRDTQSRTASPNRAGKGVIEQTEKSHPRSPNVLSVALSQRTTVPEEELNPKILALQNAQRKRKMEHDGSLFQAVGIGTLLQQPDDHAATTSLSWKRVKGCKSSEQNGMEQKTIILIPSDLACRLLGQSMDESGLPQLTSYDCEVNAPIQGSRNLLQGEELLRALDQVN
In short: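 Measures endogenous transcription-factor activity through cis-regulated reporter mRNA in HepG2. Cells dosed 24 h; transcripts quantified by RT-PCR with 6-FAM-labelled products separated by capillary electrophoresis; DMSO serves as negative control.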

[8] = target: Hepatocyte nuclear factor 6 (Homo sapiens) (UniProt Q9UBC0); assay: ATG_HNF6_CIS: Attagene CIS-FACTORIAL HepG2 Assay for human Hepatocyte Nuclear Factor 6 (HNF6) (AID 2282952); details: HepG2 Attagene cis-factorial HNF6 reporter transcription; actives raise or lower the signal
Chain of Hepatocyte nuclear factor 6 (Homo sapiens) (Q9UBC0 whole entry, looked up, the tested form may be a part): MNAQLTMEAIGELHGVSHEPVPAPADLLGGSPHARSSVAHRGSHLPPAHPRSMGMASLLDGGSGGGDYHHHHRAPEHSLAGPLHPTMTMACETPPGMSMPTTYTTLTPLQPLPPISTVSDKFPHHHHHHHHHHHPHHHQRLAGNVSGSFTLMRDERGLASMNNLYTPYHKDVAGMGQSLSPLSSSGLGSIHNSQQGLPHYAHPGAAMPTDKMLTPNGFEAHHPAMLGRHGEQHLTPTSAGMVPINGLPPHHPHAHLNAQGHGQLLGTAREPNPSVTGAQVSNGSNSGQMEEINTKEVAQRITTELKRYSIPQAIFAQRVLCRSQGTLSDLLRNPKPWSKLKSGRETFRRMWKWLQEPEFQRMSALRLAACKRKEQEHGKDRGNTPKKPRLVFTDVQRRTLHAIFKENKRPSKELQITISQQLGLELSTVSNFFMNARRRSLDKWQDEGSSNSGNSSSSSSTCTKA
In short: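 HepG2 cells transiently transfected with cis-element-driven multiplexed reporter units measuring endogenous transcription factor activity. After 24 h exposure, reporter mRNA quantified by RT-PCR, FAM-labelled fragments and capillary electrophoresis; bidirectional fitting versus DMSO.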

[9] = ATG_PBREM_CIS: Attagene CIS-FACTORIAL HepG2 Assay for human Phenobarbital-responsive Enhancer Module (PBREM) (AID 2282955); details: HepG2 PBREM cis-reporter, Attagene multiplexed transcription; actives raise or lower the signal
In short: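 Fluorescence of labelled reporter cDNA fragments, resolved by capillary electrophoresis, gives mRNA induction in transfected HepG2 cells treated for 24 h; DMSO serves as negative control and baseline.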

[10] = target: Paired box protein Pax-6 (Homo sapiens) (UniProt P26367); assay: ATG_Pax6_CIS: Attagene CIS-FACTORIAL HepG2 Assay for human Paired Box 6 (PAX6) (AID 2282956); details: HepG2 CIS-FACTORIAL PAX6 reporter transcription, RNA readout; actives raise or lower the signal
Chain of Paired box protein Pax-6 (Homo sapiens) (P26367 whole entry, looked up): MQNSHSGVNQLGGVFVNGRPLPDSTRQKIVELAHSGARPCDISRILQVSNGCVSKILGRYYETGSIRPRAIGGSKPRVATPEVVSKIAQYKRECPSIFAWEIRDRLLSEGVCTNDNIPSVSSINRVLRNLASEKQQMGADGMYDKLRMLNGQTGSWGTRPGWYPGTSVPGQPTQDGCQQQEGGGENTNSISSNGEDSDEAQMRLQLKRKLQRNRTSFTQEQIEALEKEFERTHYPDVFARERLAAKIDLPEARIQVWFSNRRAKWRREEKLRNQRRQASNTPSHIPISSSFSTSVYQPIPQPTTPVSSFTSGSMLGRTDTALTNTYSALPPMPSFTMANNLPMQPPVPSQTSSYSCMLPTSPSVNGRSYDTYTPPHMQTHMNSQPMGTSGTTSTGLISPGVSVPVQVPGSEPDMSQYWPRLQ
In short: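 After twenty-four hours of chemical exposure, transfected HepG2 cells are harvested for RNA. Cis-promoter reporter transcripts are amplified, fluorescently labelled and sized by capillary electrophoresis, with gain and loss of signal scored against DMSO.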

[11] = ATG_PXRE_CIS: Attagene CIS-FACTORIAL HepG2 Assay for human Pregnane X Receptor Element (PXRE) (AID 2282957); details: HepG2 Attagene CIS-FACTORIAL PXRE reporter, mRNA; actives raise or lower the signal
In short: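 HepG2 cells transiently transfected with cis-element-driven multiplexed reporter units; after 24 h chemical exposure, reporter mRNA measured by RT-PCR, 6-FAM labelling, HpaI digestion and capillary electrophoresis. Bidirectional fitting relative to DMSO.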

[12] = ATG_PPRE_CIS: Attagene CIS-FACTORIAL HepG2 Assay for human Peroxisome Proliferator-activated Response Element (PPRE) (AID 2282958); details: HepG2 PPRE cis-element reporter, Attagene transcription factor profiling; actives raise or lower the signal
In short: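 Cells are first transfected transiently with the multiplexed reporter library, then dosed for 24 h. Total RNA is reverse-transcribed, amplified, fluorescently end-labeled and HpaI-cut before capillary electrophoresis; activity is fitted bidirectionally against DMSO controls.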

[13] = ATG_RORE_CIS: Attagene CIS-FACTORIAL HepG2 Assay for human RAR-related Orphan Receptor Element (RORE) (AID 2282959); details: HepG2 Attagene cis-factorial RORE reporter, mRNA; actives raise or lower the signal
In short: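 Cells were HepG2 carrying transfected cis-regulated reporter constructs, dosed for 24 hours. Total RNA was reverse-transcribed and reporter cDNA amplified, fluorescently labeled and sized by capillary electrophoresis. Activity was fitted bidirectionally relative to DMSO.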

[14] = ATG_Sox_CIS: Attagene CIS-FACTORIAL HepG2 Assay for human SRY-box transcription factor (SOX) (AID 2282960); details: HepG2 Attagene cis-factorial SOX reporter, mRNA; actives raise or lower the signal
In short: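 Transient MRTU transfection of HepG2; 24 h compound incubation; TriZol RNA, oligo(dT) RT, PCR, 6-FAM primer extension, HpaI cut, CE. Bidirectional fit, DMSO = baseline.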

[15] = target: Transcription factor Sp1 (Homo sapiens) (UniProt P08047); assay: ATG_Sp1_CIS: Attagene CIS-FACTORIAL HepG2 Assay for human Specificity Protein 1 (Sp1) (AID 2282961); details: HepG2 Sp1 cis-reporter transcription, actives raise or lower the signal
Chain of Transcription factor Sp1 (Homo sapiens) (P08047 whole entry, looked up): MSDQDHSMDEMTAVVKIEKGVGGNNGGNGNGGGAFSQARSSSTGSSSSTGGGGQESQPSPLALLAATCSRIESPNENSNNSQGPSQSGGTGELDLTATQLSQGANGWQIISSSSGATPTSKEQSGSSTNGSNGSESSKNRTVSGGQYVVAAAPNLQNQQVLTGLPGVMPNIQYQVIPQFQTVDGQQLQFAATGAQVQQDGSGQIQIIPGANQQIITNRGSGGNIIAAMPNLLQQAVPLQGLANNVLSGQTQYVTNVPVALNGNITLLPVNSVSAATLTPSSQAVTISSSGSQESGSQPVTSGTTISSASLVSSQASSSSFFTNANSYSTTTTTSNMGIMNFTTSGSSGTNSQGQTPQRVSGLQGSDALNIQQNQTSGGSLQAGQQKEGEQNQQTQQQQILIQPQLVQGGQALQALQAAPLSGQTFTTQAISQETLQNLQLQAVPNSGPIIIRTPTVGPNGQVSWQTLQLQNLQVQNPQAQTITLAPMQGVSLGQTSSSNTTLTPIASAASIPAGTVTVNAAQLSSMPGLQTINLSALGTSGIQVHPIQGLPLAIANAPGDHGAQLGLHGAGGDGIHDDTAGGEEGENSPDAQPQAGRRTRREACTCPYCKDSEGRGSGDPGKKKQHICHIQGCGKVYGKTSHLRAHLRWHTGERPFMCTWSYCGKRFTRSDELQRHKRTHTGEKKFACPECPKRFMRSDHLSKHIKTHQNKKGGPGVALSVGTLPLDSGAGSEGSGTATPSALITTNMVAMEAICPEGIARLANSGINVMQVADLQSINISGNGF
In short: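 Endogenous Sp1 activity was gauged in human liver HepG2 cells bearing transfected reporter units under a cis-regulating promoter. After 24 h dosing, reporter mRNA was quantified by RT-PCR with capillary electrophoresis, and activity fitted bidirectionally versus DMSO.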

[16] = ATG_SREBP_CIS: Attagene CIS-FACTORIAL HepG2 Assay for human Sterol Regulatory Element Binding (SREBP) (AID 2282962); details: HepG2 Attagene cis-factorial SREBP reporter, mRNA; actives raise or lower the signal
In short: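 Twenty-four hours after chemical dosing of transfected HepG2 cultures, reporter RNA was converted to cDNA, amplified, end-labelled with 6-FAM and resolved by capillary electrophoresis. Responses were fitted relative to DMSO.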

[17] = target: Signal transducer and activator of transcription 3 (Homo sapiens) (UniProt P40763); assay: ATG_STAT3_CIS: Attagene CIS-FACTORIAL HepG2 Assay for human Signal Transducer and Activator of Transcription 3 (STAT3) (AID 2282963); details: HepG2, Attagene cis-factorial STAT3 reporter transcription; actives raise or lower the signal
Chain of Signal transducer and activator of transcription 3 (Homo sapiens) (P40763 whole entry, looked up): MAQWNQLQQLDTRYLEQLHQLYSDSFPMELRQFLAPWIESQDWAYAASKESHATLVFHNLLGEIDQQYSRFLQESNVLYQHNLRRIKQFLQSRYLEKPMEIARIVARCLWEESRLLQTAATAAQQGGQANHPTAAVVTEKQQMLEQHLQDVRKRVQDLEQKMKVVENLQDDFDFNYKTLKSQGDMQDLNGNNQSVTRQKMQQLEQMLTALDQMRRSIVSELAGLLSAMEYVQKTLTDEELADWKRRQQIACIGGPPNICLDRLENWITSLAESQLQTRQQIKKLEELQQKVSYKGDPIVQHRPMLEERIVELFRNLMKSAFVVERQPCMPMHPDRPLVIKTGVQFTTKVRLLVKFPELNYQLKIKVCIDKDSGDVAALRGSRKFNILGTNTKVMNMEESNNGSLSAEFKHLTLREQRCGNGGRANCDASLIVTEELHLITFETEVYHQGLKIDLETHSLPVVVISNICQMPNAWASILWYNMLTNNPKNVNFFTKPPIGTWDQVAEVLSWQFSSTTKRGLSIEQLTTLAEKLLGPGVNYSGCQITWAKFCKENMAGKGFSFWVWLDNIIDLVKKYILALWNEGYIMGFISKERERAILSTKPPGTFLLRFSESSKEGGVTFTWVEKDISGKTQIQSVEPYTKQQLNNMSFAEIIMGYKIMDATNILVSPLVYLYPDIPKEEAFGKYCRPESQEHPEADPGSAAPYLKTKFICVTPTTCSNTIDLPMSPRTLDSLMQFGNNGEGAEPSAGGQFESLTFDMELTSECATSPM
In short: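 HepG2 cells transiently transfected with cis-element-driven multiple reporter transcription units; after 24 h chemical exposure, reporter mRNA measured by RT-PCR, 6-FAM primer-extension labelling, HpaI digestion and capillary electrophoresis. Bidirectional fitting versus DMSO baseline.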

[18] = ATG_TA_CIS: Attagene CIS-FACTORIAL HepG2 Assay for human TA Basal Promoter (AID 2282964); details: HepG2 Attagene CIS-factorial TA basal promoter reporter; actives raise or lower the signal
In short: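 Transient MRTU transfection of HepG2 preceded 24 h compound exposure. Reporter mRNA levels were then read by RT-PCR with capillary electrophoresis, and this background-control endpoint was fitted bidirectionally to DMSO.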

[19] = target: Heat shock factor protein 1 (Homo sapiens) (UniProt Q00613); assay: ATG_HSE_CIS: Attagene CIS-FACTORIAL HepG2 Assay for human Heat Shock Transcription Factor 1 (HSE) (AID 2282953); details: HepG2 HSE cis-reporter, Attagene RNA transcription; actives raise or lower the signal
Chain of Heat shock factor protein 1 (Homo sapiens) (Q00613 whole entry, looked up): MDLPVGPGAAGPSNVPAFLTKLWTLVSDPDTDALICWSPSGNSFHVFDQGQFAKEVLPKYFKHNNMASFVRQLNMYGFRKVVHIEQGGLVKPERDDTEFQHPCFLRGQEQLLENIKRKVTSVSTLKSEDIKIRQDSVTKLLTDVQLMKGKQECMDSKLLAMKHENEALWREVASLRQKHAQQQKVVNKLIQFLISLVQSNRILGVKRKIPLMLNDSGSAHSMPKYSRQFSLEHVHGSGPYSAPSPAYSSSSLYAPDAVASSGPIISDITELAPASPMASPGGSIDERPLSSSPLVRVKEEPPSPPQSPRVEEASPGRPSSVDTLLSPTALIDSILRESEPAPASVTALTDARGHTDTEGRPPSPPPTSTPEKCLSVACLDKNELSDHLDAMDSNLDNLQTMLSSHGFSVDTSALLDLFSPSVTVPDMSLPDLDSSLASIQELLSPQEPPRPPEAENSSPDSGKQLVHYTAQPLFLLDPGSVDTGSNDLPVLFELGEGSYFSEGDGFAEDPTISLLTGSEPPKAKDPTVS
In short: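 Using HepG2 with transfected cis-driven reporter constructs, compound effects on endogenous factor activity are scored as reporter mRNA change at 24 h. Detection: RT-PCR, HpaI digestion, capillary electrophoresis; bidirectional fitting to DMSO.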

[20] = ATG_MRE_CIS: Attagene CIS-FACTORIAL HepG2 Assay for human Metal Responsive Element (MRE) (AID 2282954); details: HepG2 MRE cis-reporter transcription, Attagene multiplex; actives raise or lower the signal
In short: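 HepG2 cells transiently transfected with multiple cis-element reporter units measure endogenous MTF1-driven transcription. After 24 h compound exposure, reporter mRNA is quantified by RT-PCR with 6-FAM labelling, HpaI digestion and capillary electrophoresis; bidirectional fits versus DMSO.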

Measured: AC50

CC(C)(C)c1ccc(OC2CCCCC2O)cc1 (stereo not drawn)
active: [9] 26.1 µM | [11] 1.73 µM | [16] 26.5 µM
inactive: [1] | [2] | [3] | [4] | [5] | [6] | [7] | [8] | [10] | [12] | [13] | [14] | [15] | [17] | [18]

CC(CCl)OP(=O)(OC(C)CCl)OC(C)CCl (stereo not drawn)
inactive: [1] | [2] | [3] | [4] | [5] | [6] | [7] | [8] | [19] | [9] | [10] | [12] | [14] | [15] | [16] | [17] | [18]
active: [11] 3.53 µM

O=C(Cl)C(F)(F)C(F)(F)C(F)(F)C(F)(F)C(F)(F)C(F)(F)C(F)(F)C(F)(F)F
active: [4] 33.4 µM | [20] 48 µM | [10] 54.1 µM | [11] 8.97 µM | [12] 33.4 µM
inactive: [1] | [2] | [3] | [5] | [6] | [7] | [8] | [9] | [14] | [15] | [16] | [17] | [18]

CCO[Si](CCC(F)(F)C(F)(F)C(F)(F)C(F)(F)C(F)(F)C(F)(F)F)(OCC)OCC
inactive: [2] | [3] | [4] | [5] | [6] | [7] | [8] | [19] | [20] | [9] | [10] | [11] | [12] | [13] | [14] | [15] | [16] | [17] | [18]

CCCCCCCOC(=O)c1ccccc1C(=O)OCCCCCCC
active: [11] 5.36 µM
inactive: [2] | [3] | [4] | [5] | [6] | [7] | [8] | [19] | [20] | [9] | [10] | [12] | [13] | [14] | [15] | [16] | [17] | [18]

Nc1ccc([N+](=O)[O-])cc1O
active: [7] 31 µM
inactive: [1] | [2] | [3] | [4] | [5] | [6] | [8] | [19] | [9] | [10] | [11] | [12] | [14] | [15] | [16] | [17] | [18]

CCCCOc1ccc(N)cc1
inactive: [1] | [2] | [3] | [4] | [5] | [6] | [7] | [8] | [19] | [9] | [10] | [11] | [12] | [14] | [15] | [16] | [17] | [18]

Cc1ccc(S(=O)(=O)NCl)cc1
inactive: [1] | [3] | [4] | [5] | [6] | [7] | [8] | [10] | [11] | [14] | [15] | [16] | [17] | [18]
active: [11] 131 µM

c1ccc(B(c2ccccc2)c2ccccc2)cc1
active: [7] 58.4 µM | [20] 51.6 µM | [11] 5.22 µM | [13] 71.5 µM
inactive: [2] | [3] | [4] | [5] | [6] | [8] | [19] | [9] | [10] | [12] | [14] | [15] | [16] | [17] | [18]

CC(=O)Nc1ccc(N=Nc2cc(C)ccc2O)cc1
inactive: [1] | [2] | [3] | [4] | [5] | [6] | [7] | [8] | [10] | [13] | [14] | [15] | [16] | [17] | [18]
active: [20] 27.6 µM | [9] 49.4 µM | [11] 19.5 µM | [12] 39.6 µM

O=C(C=Cc1ccccc1)OCC=Cc1ccccc1
inactive: [1] | [2] | [3] | [4] | [5] | [6] | [7] | [8] | [19] | [9] | [10] | [12] | [14] | [15] | [16] | [17] | [18]
active: [11] 15.9 µM

FC(F)(F)C(F)(F)C(F)(F)C(F)(F)C(F)(F)C(F)(F)CCS
inactive: [2] | [3] | [4] | [5] | [6] | [7] | [8] | [19] | [20] | [9] | [10] | [11] | [12] | [13] | [14] | [15] | [16] | [17] | [18]
